Bioassay records: PubChem, several laboratories
An excerpt weighted towards active compounds, which were near 2.8% of everything screened.
PP5 primary = blocks human protein phosphatase 5 activity | AID 1987 | purified PP5c, OMFP substrate fluorescence | 0.18% of 320,000 active | P53041 | inhibition, % at 6.7 µM;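 active = inhibition above the campaign's mean inhibition across all tested compounds plus 3 SD, cut at about 9.5% in these data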
IDE cell activ = activators of human insulin-degrading enzyme in cells | P14735 | HEK cells, FAbeta-B cleavage, fluorescence polarization; 0% vehicle, 100% cell-free pure enzyme wells | activation, % at 5.96 µM | 0.073% of 340,000 active;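 active = activation above the mean of all tested compounds plus 3 SD, set per screening campaign, cut at about 17% in these data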
PP1 inh = PP1-alpha (human) inhibition in PP5 counter-screen; P62136; purified PP1alpha, OMFP fluorescence; inhibition, % at 6.7 µM; 0.9% of 320,000 active;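 active = inhibition above the mean inhibition of all tested compounds plus 3 SD, computed separately for each screening campaign, cut at about 15% in these data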
Target sequence (P62136 whole entry, looked up): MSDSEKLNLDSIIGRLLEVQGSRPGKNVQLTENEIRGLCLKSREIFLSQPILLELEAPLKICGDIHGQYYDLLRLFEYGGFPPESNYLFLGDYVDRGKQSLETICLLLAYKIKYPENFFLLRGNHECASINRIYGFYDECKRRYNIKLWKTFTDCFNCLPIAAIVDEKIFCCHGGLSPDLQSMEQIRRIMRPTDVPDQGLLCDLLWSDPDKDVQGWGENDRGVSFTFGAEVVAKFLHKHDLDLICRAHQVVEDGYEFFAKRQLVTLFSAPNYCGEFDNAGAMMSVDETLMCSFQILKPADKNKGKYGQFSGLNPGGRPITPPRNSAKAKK
Granule exo inh = blocks lytic granule exocytosis; TALL-104 LAMP-1 surface exposure, flow cytometry; cells stimulated with thapsigargin and PMA; inhibition, % at 10 µM; 0.66% of 360,000 active;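 active = inhibition above about 55%, limit read from the data; inconclusive = no clear call, values can overlap the other calls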
IDE cell inh = cellular human IDE inhibition; P14735; HEK cells, FAbetaB cleavage, fluorescence polarization; inhibition, % at 5.59 µM; 0.41% of 320,000 active; AID 434962;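 active = percent inhibition above the average of all tested compounds plus 3 SD, set per screening campaign, cut at about 16% in these data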;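 note: IDE supplied by intact live HEK cells; FP after avidin binding of uncleaved biotin substrate so inhibition keeps polarization high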
SKKanGAS inh = inhibitors of SKKanGAS S. pyogenes growth in kanamycin (SK-promoter or general growth effect); BacTiter-Glo, 6 h; inhibition, % at 7.5 µM; 1.3% of 300,000 active; AID 1662;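 active = mean replicate score, as percent of positive control median, at least 50; inconclusive = mean below 50 but one replicate at or above 50; inactive = mean and every replicate below 50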;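 note: strain carries kanamycin resistance gene driven by streptokinase promoter and grows in 40 µg/ml kanamycin; loss of luminescence reflects streptokinase promoter inhibition or plain growth inhibition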
PP1 confirm = confirmation of human PP1 phosphatase inhibitors; shares compounds with PP1 inh; purified PP1alpha, OMFP substrate fluorescence; inhibition, % at 6.7 µM; 52% of 1,900 active; AID 2358;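 active = mean PP1 inhibition above a set limit taken from the earlier primary screen, cut at about 15% in these data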
PP5 counter = counter-screen for PP1 inhibitors: human PP5 phosphatase inhibition; inhibition, % at 6.7 µM; purified PP5c, OMFP fluorescence; 4% of 1,900 active; shares compounds with PP1 inh;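 active = mean PP5 inhibition over triplicate wells above about 9.5% taken from the earlier PP1 screen, limit read from the data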
Of the large screens only hits and unclear results are named; the others gave an inactive call (follow-up assays come after a bar, where shown).

COc1ccc(CN2C(=O)c3cccnc3C2Nc2cc(Cl)ccc2OC)cc1 (stereo not given)	PP1 inh 27 | PP1 confirm 26 | PP5 counter inactive
O=C1CC(c2ccccc2)CC(=O)N1c1ccc(C(F)(F)F)cc1	none (no result: SKKanGAS inh)
O=c1oc(-c2cccc(Cl)c2)nc2c1cnn2-c1ccccc1	none
Cc1ccc(S(=O)(=O)N2CCN(Cc3ccccc3)CC2)cc1	none
CCOC(=O)c1c(NC(=O)CSc2nnc(CNc3ccc(F)cc3)o2)sc(C(C)=O)c1C	none
COc1cccc(NC(=O)Cn2nnc(C(=O)Nc3cc(Cl)ccc3OC)c2N)c1	PP1 inh 18 | PP1 confirm 19 | PP5 counter inactive
COc1ccccc1NC(=O)C(C)N(C)CC(=O)Nc1cccc2ccccc12 (stereo not given)	none (no result: PP5 primary, PP1 inh, SKKanGAS inh)
CCCn1c(N2CCC(Cc3ccccc3)CC2)nc2c1c(=O)[nH]c(=O)n2C	none
Clc1ccc(N=c2ssnc2Cl)cc1	PP1 inh 19, Granule exo inh 82 | PP1 confirm inactive | PP5 counter inactive
O=C(CN1C(=O)/C(=C/c2ccccc2)SC1=S)NNC(=O)c1ccccc1O	none
O=C1C=C(O)c2c(O)cc(O)c(O)c2C1=O	PP1 inh 57 | PP1 confirm 37 | PP5 counter inactive
N#Cc1cccc(NC(=O)CCc2ccc(S(=O)(=O)N3CCOCC3)cc2)c1	none (no result: PP5 primary, PP1 inh, SKKanGAS inh)
COc1ccc2nc(NC(=O)c3cccc(-c4cc5ccccc5oc4=O)c3)sc2c1	PP1 inh 23 | PP1 confirm 26 | PP5 counter inactive
CCCOc1cc(N)ccc1C(=O)OCCN(CC)CC	none (no result: SKKanGAS inh)
Cc1cccc(NC(=O)CNC(=O)COc2ccc(-c3ccc(C#N)cc3)cc2)c1C	PP1 inh 20 | PP1 confirm 18 | PP5 counter inactive
COc1ccc(CN2C(=O)c3cccnc3C2O)cc1 (stereo not given)	PP1 inh 34 | PP1 confirm 25 | PP5 counter inactive
CSc1ccc(/C=C/C(=O)OCC(=O)N2CCN(S(=O)(=O)c3ccc(C)cc3C)CC2)cc1	none (no result: SKKanGAS inh)
COc1ccc(C(=O)Nc2nnc(SCC(=O)NCc3ccco3)s2)c(OC)c1	none
O=C(CC(NC(=O)c1ccccc1Cl)c1ccccc1)NCCc1ccc(Cl)cc1 (stereo not given)	PP1 inh 19 | PP1 confirm inactive | PP5 counter inactive
COc1ccc(-c2oc3ccccc3c2C(=O)Oc2ccccc2)cc1	none
COc1ccccc1/C=C/C1NC(=O)NC(C)=C1C(=O)OC(C)C (stereo not given)	none
Cc1ccc(NC(=O)C2CCN(S(=O)(=O)c3c(C)noc3/C=C/c3ccco3)CC2)nc1	none
CC(OC(=O)C1CCN(c2ccc(C(F)(F)F)cn2)CC1)C(=O)c1ccccc1 (stereo not given)	none
COc1ccc2c(c1)C(C)=CC(C)(C)N2S(=O)(=O)c1ccc(NC(C)=O)cc1	none
O=C(NCc1ccccc1Br)c1cccc2c1C(=O)c1ccc(N3CCOCC3)cc1S2(=O)=O	PP1 inh 28 (no result: IDE cell activ, Granule exo inh, SKKanGAS inh) | PP1 confirm 37 | PP5 counter inactive
CCN1CCN(c2cc(C)c3cc(NC(=O)c4cc(OC)cc(OC)c4)ccc3n2)CC1	none
Cc1cc2oc3ccc(NCCCn4ccnc4)cc3c(=O)c2cc1C	PP1 inh 25 | PP1 confirm inactive | PP5 counter inactive
O=C(CSC(=S)N1CCOCC1)Nc1nc(-c2ccccc2)c(-c2ccccc2)o1	PP1 inh 18 | PP1 confirm inactive | PP5 counter inactive
Cc1c([N+](=O)[O-])cc(S(=O)(=O)Nc2ccc(-c3ccc(N4CCCC4)nn3)cc2)cc1[N+](=O)[O-]	PP1 inh 19 | PP1 confirm 21 | PP5 counter inactive
CCn1c(CC(=O)Nc2ccc(C)cc2)nnc1SCC(=O)N1CCOCC1	PP1 inh 26 | PP1 confirm inactive | PP5 counter inactive
CC(C)NC(=S)N/N=C1\CCCCc2ccccc21	none
O=C(NCc1ccccc1)c1ccc2nc(-c3ccco3)c(-c3ccco3)nc2c1	PP1 inh 28 | PP1 confirm inactive | PP5 counter inactive
CCCC(=O)Oc1ccccc1C1SCc2cc(C)c(C)cc2CS1	PP1 inh 22 | PP1 confirm inactive | PP5 counter inactive
COC(=O)CCC(=O)OC1(C)C(=O)C=C2C=C(C3CC3)N(Cc3ccco3)C=C2C1=O (stereo not given)	none
COc1ccc(C(=O)Nc2ccc(-c3nnn(CC(=O)NCc4ccco4)n3)cc2)cc1	PP1 inh 20 | PP1 confirm 24 | PP5 counter inactive
O=S(=O)(c1ccc(N2CCOCC2)c(Cl)c1)N1CCOCC1	none
O=C(Cc1cccc2ccccc12)N/N=C/c1ccc2cccc(O)c2n1	PP1 inh 25, SKKanGAS inh 71 | PP1 confirm 21 | PP5 counter inactive
NC(=O)CC(NC(=O)Cc1cccc2ccccc12)c1ccc(NC2CCCCC2)c([N+](=O)[O-])c1 (stereo not given)	PP1 inh 20 | PP1 confirm 24 | PP5 counter inactive
CCc1ccc(C(C(=O)NC2CCCC2)N(Cc2cccnc2)C(=O)c2csnn2)cc1 (stereo not given)	none
Cc1c(NC(=O)C(C)C)cccc1-c1nc2ncccc2o1	none
Cc1cc(-c2csc(NC(=O)c3ccc(=O)[nH]c3)n2)c(C)n1Cc1ccccc1	PP1 inh 28 | PP1 confirm inactive | PP5 counter inactive
CC(=O)NC(CC(=O)NCCc1ccccc1)c1ccccc1 (stereo not given)	none (no result: PP5 primary, PP1 inh, IDE cell inh)
Cc1cc(C=O)c(O)cc1O	none
O=C(CCN1C(=O)/C(=C\c2ccccc2)SC1=S)Nc1ccc(C(=O)O)cc1	PP1 inh 20 | PP1 confirm inactive | PP5 counter inactive
Cc1cc2c(C)nc(N/N=C/c3ccc([N+](=O)[O-])cc3)nc2o1	PP1 inh 18 | PP1 confirm 33 | PP5 counter inactive
CCCCC[n+]1cccc2c3ccccc3ccc21	none
Cc1ccc(C(=O)OCC(=O)c2ccc(S(=O)(=O)N3CCCCC3)cc2)o1	PP1 inh 66 | PP1 confirm inactive | PP5 counter inactive
Cc1ccc(OCCN2C(=O)NC3(CCc4ccccc4C3)C2=O)cc1 (stereo not given)	none
COc1cc2c(cc1OC)-c1cc(NCc3ccccn3)nc(=O)n1CC2	PP1 inh 20 | PP1 confirm 21 | PP5 counter inactive
Cc1cc(C)c(OCC(=O)NCCCn2nc(C)cc2C)c(C)c1	none (no result: SKKanGAS inh)
CN(C)S(=O)(=O)c1ccc(NC(=O)COc2cccc3c2OC(C)(C)C3)cc1	none (no result: PP5 primary, PP1 inh, IDE cell inh, SKKanGAS inh)
CCC[n+]1c2ccccc2cc2ccccc21	PP1 inh 25 | PP1 confirm 20 | PP5 counter inactive
